# According to article PMC7862700, “An all-to-all approach to the identification of sequence-specific readers for epigenetic DNA modifications on cytosine”:
# Assays:
# Assay in all cases: DAPPL (digital affinity profiling via proximity ligation, sequencing); 10 mM Tris-HCl pH 7.5, 50 mM NaCl, 1 mM DTT, 4% glycerol, room temperature, 30 min; GST-TFs on glutathione beads, 16-mer random dsDNA library, 0.1% formaldehyde crosslink after washing; high values mean tight binding
# Details in all cases: protein: recombinant; tags: N-terminal GST; dsDNA, one strand shown
# FLI1 = biological target: T1, FLI1 (Homo sapiens, UniProt Q01543 1-452)
# T1 sequence: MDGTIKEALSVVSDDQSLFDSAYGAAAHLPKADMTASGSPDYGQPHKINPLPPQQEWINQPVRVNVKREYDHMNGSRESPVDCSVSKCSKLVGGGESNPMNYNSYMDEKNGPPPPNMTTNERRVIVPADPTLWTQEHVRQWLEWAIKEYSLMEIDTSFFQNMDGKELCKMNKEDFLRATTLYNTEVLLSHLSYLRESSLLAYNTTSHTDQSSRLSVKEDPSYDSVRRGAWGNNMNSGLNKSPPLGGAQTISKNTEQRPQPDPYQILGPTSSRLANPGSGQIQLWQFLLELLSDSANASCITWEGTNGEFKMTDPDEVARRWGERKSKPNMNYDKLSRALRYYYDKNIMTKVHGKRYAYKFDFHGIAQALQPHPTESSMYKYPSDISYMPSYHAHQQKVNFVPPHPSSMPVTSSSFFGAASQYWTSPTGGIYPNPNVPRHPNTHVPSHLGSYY
# In short: (§1)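 Human transcription factors fused to GST were expressed in yeast, captured on glutathione beads, given DNA barcodes and pooled with a GST-only negative control. Pools were incubated with 200 nmole of a 16-mer random double-stranded DNA library in Tris/NaCl/DTT/glycerol buffer at room temperature for 30 min. They were then washed, crosslinked with 0.1% formaldehyde, proximity-ligated (BsaI/T4 ligase, 1 h, 37 °C), PCR-amplified and sequenced on an Illumina NextSeq500. Binding signal is each 6-mer's read frequency for a factor divided by its frequency for the GST control.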
# ELK1 = biological target: T2, ELK1 (Homo sapiens, UniProt P19419 1-428)
# T2 sequence: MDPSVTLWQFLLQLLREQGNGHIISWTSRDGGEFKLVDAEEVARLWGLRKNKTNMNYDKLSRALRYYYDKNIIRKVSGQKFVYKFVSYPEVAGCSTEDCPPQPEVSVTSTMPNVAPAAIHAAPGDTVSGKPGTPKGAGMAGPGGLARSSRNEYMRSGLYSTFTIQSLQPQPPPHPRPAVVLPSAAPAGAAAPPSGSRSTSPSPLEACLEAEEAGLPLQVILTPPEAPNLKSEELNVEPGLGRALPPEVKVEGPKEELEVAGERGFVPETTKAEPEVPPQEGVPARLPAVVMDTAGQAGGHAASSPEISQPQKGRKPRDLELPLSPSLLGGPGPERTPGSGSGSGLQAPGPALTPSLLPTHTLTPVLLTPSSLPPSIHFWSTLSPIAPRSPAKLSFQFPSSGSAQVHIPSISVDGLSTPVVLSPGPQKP
# In short: as §1
# GABPA = biological target: T3, GABPA (Homo sapiens, UniProt Q06546 1-454)
# T3 sequence: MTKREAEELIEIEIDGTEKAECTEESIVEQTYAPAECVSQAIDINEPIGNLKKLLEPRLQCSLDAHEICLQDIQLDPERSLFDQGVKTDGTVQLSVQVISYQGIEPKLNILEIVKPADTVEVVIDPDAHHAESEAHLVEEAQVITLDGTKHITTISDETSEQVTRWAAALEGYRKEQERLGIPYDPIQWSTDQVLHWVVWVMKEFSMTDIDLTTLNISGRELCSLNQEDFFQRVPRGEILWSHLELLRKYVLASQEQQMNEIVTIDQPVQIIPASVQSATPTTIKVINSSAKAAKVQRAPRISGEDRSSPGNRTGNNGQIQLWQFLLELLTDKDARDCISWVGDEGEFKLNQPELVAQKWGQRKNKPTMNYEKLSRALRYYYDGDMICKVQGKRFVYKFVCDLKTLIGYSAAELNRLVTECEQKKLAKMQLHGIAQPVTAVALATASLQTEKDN
# In short: as §1
# ERG = biological target: T4, ERG (Homo sapiens, UniProt P11308 1-479)
# T4 sequence: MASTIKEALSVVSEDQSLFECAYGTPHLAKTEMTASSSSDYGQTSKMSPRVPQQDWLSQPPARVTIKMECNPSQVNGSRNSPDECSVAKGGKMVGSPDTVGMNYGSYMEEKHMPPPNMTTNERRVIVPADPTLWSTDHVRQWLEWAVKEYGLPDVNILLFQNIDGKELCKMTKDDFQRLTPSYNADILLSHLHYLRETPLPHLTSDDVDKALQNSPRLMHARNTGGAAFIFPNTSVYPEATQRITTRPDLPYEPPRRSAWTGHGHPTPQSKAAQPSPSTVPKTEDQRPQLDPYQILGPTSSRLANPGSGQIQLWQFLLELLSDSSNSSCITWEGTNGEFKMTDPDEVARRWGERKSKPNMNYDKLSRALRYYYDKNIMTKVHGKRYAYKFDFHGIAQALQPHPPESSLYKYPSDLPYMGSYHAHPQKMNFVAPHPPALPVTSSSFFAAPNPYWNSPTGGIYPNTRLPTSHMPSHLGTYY
# In short: as §1
# ELF1 = ELF1 (Homo sapiens, UniProt P32519 1-619)
# In short: as §1
# EHF = biological target: T5, EHF (Homo sapiens, UniProt Q9NZC4 1-300)
# T5 sequence: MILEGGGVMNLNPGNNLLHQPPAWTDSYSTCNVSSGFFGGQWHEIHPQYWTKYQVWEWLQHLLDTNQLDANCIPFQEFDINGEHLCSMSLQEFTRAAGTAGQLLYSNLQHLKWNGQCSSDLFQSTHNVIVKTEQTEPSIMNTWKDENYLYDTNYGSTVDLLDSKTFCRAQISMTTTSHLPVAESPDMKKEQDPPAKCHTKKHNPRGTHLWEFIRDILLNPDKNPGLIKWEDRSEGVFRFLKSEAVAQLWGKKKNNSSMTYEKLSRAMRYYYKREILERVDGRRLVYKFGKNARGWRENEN
# In short: as §1
# SPI1 = SPI1 (Homo sapiens, UniProt P17947 1-270)
# In short: as §1
# SPIB = SPIB (Homo sapiens, UniProt Q01892 1-262)
# In short: as §1
# ELK3 = biological target: T6, ELK3 (Homo sapiens, UniProt P41970 1-407)
# T6 sequence: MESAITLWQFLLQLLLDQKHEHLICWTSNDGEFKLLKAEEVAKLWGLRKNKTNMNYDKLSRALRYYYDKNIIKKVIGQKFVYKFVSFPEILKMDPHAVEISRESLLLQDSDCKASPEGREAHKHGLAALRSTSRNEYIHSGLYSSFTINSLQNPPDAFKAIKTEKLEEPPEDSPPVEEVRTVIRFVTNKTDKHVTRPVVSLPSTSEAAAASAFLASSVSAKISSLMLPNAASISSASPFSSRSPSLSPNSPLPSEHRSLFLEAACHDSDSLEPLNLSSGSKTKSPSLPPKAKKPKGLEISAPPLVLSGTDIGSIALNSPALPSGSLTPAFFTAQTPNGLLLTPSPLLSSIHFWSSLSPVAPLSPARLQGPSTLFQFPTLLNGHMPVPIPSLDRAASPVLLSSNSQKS
# In short: as §1
# Sequence of SPIB (Q01892 whole entry): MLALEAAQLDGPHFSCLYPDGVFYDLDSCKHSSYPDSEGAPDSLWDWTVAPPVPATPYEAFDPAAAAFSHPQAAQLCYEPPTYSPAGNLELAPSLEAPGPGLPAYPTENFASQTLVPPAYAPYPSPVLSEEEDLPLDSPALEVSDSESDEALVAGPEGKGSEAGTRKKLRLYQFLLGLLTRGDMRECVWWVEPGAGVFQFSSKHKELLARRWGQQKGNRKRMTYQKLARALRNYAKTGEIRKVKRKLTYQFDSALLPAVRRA
# Sequence of ELF1 (P32519 whole entry): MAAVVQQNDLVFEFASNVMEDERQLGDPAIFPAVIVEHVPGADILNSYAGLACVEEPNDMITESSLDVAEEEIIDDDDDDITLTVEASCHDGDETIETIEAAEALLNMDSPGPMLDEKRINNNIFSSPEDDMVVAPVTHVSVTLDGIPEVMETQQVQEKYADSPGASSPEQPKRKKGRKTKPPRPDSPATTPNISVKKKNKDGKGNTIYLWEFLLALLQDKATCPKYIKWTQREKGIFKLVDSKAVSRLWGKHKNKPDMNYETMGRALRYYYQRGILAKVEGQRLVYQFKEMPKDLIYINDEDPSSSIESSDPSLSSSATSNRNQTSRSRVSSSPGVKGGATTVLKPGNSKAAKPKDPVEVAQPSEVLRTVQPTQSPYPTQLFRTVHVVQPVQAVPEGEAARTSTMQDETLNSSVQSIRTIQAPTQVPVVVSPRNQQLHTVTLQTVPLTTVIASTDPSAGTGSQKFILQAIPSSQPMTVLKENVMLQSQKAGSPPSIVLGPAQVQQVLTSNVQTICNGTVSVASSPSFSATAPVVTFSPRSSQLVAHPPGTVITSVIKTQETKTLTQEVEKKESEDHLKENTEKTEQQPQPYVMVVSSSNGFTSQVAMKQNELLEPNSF
Sequence,binding signal (FLI1),binding signal (ELK1),binding signal (GABPA),binding signal (ERG),binding signal (ELF1),binding signal (EHF),binding signal (SPI1),binding signal (SPIB),binding signal (ELK3)
CTCGCC,"1.16 fold enrichment (6-mer frequency, TF over GST control)","1.38 fold enrichment (6-mer frequency, TF over GST control)","1.26 fold enrichment (6-mer frequency, TF over GST control)","1.21 fold enrichment (6-mer frequency, TF over GST control)","1.25 fold enrichment (6-mer frequency, TF over GST control)","1.19 fold enrichment (6-mer frequency, TF over GST control)","1.17 fold enrichment (6-mer frequency, TF over GST control)","1.24 fold enrichment (6-mer frequency, TF over GST control)","1.25 fold enrichment (6-mer frequency, TF over GST control)"
ATAAAC,"1.22 fold enrichment (6-mer frequency, TF over GST control)","1.16 fold enrichment (6-mer frequency, TF over GST control)","1.11 fold enrichment (6-mer frequency, TF over GST control)","1.11 fold enrichment (6-mer frequency, TF over GST control)","1.14 fold enrichment (6-mer frequency, TF over GST control)","1.07 fold enrichment (6-mer frequency, TF over GST control)","1.14 fold enrichment (6-mer frequency, TF over GST control)","1.19 fold enrichment (6-mer frequency, TF over GST control)","1.14 fold enrichment (6-mer frequency, TF over GST control)"
CCAACG,"1.12 fold enrichment (6-mer frequency, TF over GST control)","1.15 fold enrichment (6-mer frequency, TF over GST control)","1.09 fold enrichment (6-mer frequency, TF over GST control)","1.17 fold enrichment (6-mer frequency, TF over GST control)","1.2 fold enrichment (6-mer frequency, TF over GST control)","1.11 fold enrichment (6-mer frequency, TF over GST control)","1.15 fold enrichment (6-mer frequency, TF over GST control)","1.07 fold enrichment (6-mer frequency, TF over GST control)","1 fold enrichment (6-mer frequency, TF over GST control)"
TCTGTT,"1.41 fold enrichment (6-mer frequency, TF over GST control)","1.47 fold enrichment (6-mer frequency, TF over GST control)","1.24 fold enrichment (6-mer frequency, TF over GST control)","1.42 fold enrichment (6-mer frequency, TF over GST control)","1.42 fold enrichment (6-mer frequency, TF over GST control)","1.45 fold enrichment (6-mer frequency, TF over GST control)","1.43 fold enrichment (6-mer frequency, TF over GST control)","1.33 fold enrichment (6-mer frequency, TF over GST control)","1.15 fold enrichment (6-mer frequency, TF over GST control)"
AGTTTC,"1.23 fold enrichment (6-mer frequency, TF over GST control)","1.28 fold enrichment (6-mer frequency, TF over GST control)","1.29 fold enrichment (6-mer frequency, TF over GST control)","1.3 fold enrichment (6-mer frequency, TF over GST control)","1.27 fold enrichment (6-mer frequency, TF over GST control)","1.34 fold enrichment (6-mer frequency, TF over GST control)","1.22 fold enrichment (6-mer frequency, TF over GST control)","1.24 fold enrichment (6-mer frequency, TF over GST control)","1.46 fold enrichment (6-mer frequency, TF over GST control)"
ACTGCG,"1.24 fold enrichment (6-mer frequency, TF over GST control)","1.32 fold enrichment (6-mer frequency, TF over GST control)","1.26 fold enrichment (6-mer frequency, TF over GST control)","1.26 fold enrichment (6-mer frequency, TF over GST control)","1.35 fold enrichment (6-mer frequency, TF over GST control)","1.37 fold enrichment (6-mer frequency, TF over GST control)","1.33 fold enrichment (6-mer frequency, TF over GST control)","1.3 fold enrichment (6-mer frequency, TF over GST control)","1.25 fold enrichment (6-mer frequency, TF over GST control)"
GCTCTT,"1.58 fold enrichment (6-mer frequency, TF over GST control)","1.55 fold enrichment (6-mer frequency, TF over GST control)","1.52 fold enrichment (6-mer frequency, TF over GST control)","1.39 fold enrichment (6-mer frequency, TF over GST control)","1.66 fold enrichment (6-mer frequency, TF over GST control)","1.29 fold enrichment (6-mer frequency, TF over GST control)","1.37 fold enrichment (6-mer frequency, TF over GST control)","1.49 fold enrichment (6-mer frequency, TF over GST control)","1.56 fold enrichment (6-mer frequency, TF over GST control)"
GTTTAT,"1.09 fold enrichment (6-mer frequency, TF over GST control)","1.02 fold enrichment (6-mer frequency, TF over GST control)","1.08 fold enrichment (6-mer frequency, TF over GST control)","1.05 fold enrichment (6-mer frequency, TF over GST control)","1.06 fold enrichment (6-mer frequency, TF over GST control)","1.06 fold enrichment (6-mer frequency, TF over GST control)","1.07 fold enrichment (6-mer frequency, TF over GST control)","1.1 fold enrichment (6-mer frequency, TF over GST control)","1.12 fold enrichment (6-mer frequency, TF over GST control)"
